# Screening data: PubChem BioAssay, Buhrlage Lab, Dana-Farber Cancer Institute and Novartis Institutes for BioMedical Research (Cambridge, Mass)
# USP30 block = inhibitors of human USP30 deubiquitinase; purified USP30, Ub-rhodamine cleavage fluorescence; 5.3% of 47,000 active; AID 1645860, 2021; inhibition, % at 25 µM; Ubiquitin carboxyl-terminal hydrolase 30 (Homo sapiens), Q70CQ3
# Target sequence (Q70CQ3 whole entry, looked up): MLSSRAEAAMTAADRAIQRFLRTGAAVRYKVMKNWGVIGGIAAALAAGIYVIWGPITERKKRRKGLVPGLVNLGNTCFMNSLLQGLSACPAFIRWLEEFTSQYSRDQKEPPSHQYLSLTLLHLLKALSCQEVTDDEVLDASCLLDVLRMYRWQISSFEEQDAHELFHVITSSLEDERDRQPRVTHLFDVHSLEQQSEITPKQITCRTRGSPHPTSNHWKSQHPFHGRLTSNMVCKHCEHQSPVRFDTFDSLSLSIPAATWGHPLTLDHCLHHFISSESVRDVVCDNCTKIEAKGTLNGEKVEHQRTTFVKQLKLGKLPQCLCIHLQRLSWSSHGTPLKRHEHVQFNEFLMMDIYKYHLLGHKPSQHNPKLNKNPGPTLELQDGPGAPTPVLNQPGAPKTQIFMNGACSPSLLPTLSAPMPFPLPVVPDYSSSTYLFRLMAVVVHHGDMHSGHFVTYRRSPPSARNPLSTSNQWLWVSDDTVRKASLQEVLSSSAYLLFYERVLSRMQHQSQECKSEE
# USP28 block = inhibitors of human USP28 deubiquitinase. 3% of 47,000 active. Ubiquitin carboxyl-terminal hydrolase 28 (Homo sapiens), Q96RU2. inhibition, % at 25 µM. purified USP28, Ub-rhodamine cleavage fluorescence, 30 min
# Starred values were filed as active, the others as inactive; i = inactive. This is a sample that favours compounds with a hit; in the whole collection about 7% have one here. Cut-off read from the data, not from the text of the source: active = inhibition above about 30%; inactive = the rest.
SMILES,USP30 block,USP28 block
Cc1cccc(CNC(=O)C2CCCN(S(=O)(=O)Cc3ccccc3Cl)C2)c1 (stereo not given),38.7*,-0.3
COc1ccccc1N1CCN(C(=O)CN(Cc2ccc(Cl)c(Cl)c2)S(=O)(=O)c2ccc(C)cc2)CC1,4.9,9.8
O=C(c1ccc(F)cc1Cl)N1CCN(C(=O)c2cnn3ccccc23)CC1,15.9,13.5
C=CCOc1ccc(/C(O)=C2\C(=O)C(=O)N(CCN(C)C)C2c2cccc(Cl)c2)cc1 (stereo not given),-7.7,-0.4
Cc1cc(C)c2c(-n3c(C)ccc3C)nn(CC(=O)NCCc3ccc(Cl)cc3)c2n1,-20.9,0.3
CCCCNC(=O)c1ccc(Nc2cc(C)nc3nc(-c4cccnc4)nn23)cc1,47.3*,18.5
CC(NC(=O)c1ccccc1)c1nc2ccccc2n1CC(=O)NC1CCCCC1 (stereo not given),38.8*,7.8
Cc1cccc(C(=O)OCC(=O)c2ccc3c(c2)OCCO3)c1O,1.3,18.6
COc1cc2c(cc1OC)C(c1ccccc1)N(Cc1nnc(C)o1)CC2 (stereo not given),1.3,0.4
CN(C)c1ccc(NC(=O)CSc2nnc(-c3ccc(S(=O)(=O)N4CCOCC4)cc3)n2C)cc1,44.7*,7.0
Cc1ccccc1NC(=O)c1cc2c(CO)cnc(C)c2oc1=Nc1cccc(F)c1,13.6,-3.8
Cc1ccccc1NS(=O)(=O)c1ccc2c(c1)CCCC(=O)N2,-24.7,-13.3
CCc1ccc(OCc2nnc(SCC(=O)Nc3ccccc3OC)n2Cc2ccccc2)cc1,49.3*,23.2
O=C(NCC1CC1)c1ncn2c1CN(CC1CC1)S(=O)(=O)c1ccccc1-2,33.8*,11.4
Cc1cc(NC(=O)C2CCCN(S(=O)(=O)N3CCCCCC3)C2)no1 (stereo not given),-7.5,-8.9
CC(C)n1nnc2cc(S(=O)(=O)N3CCCC(C(=O)NCCc4ccco4)C3)ccc21 (stereo not given),-30.2,7.3
Cc1nc2ccccc2n1CC(=O)OCc1cccc(Cl)c1,-3.6,0.0
CCn1c(SCC(=O)N2CCCc3ccccc32)nnc1-c1ccc2c(c1)OCCO2,27.8,7.7
COc1ccccc1-c1nc(Cn2cnc3ccccc3c2=O)no1,-22.4,-4.3
COc1cc(C(=O)OCC(=O)c2c[nH]c3ccccc23)ccc1OCc1ccc(Cl)cc1Cl,i,-156.0
O=C(COC(=O)c1n[nH]c2ccccc12)Nc1ccc2c(c1)CCC2,13.0,-1.5
NC(=O)Cn1c(=O)n(Cc2ccc(C(=O)NC3CCCC3)cc2)c(=O)c2ccccc21,28.6,22.9
CCc1nnc(-c2coc(S(=O)(=O)N3CCN(c4ccccc4)CC3)c2)o1,-11.5,0.0
O=C1NC2(CCN(Cc3ccccc3F)CC2)N=C1c1cccc(F)c1,-1.8,-0.3
Cc1ccc(-c2cc(=O)n(CC(=O)Nc3ccc(C(C)C)cc3)cn2)cc1,47.7*,-9.4
SMILES,USP30 block,USP28 block
O=C1COc2ccccc2C/C=C/CC2(CCN(C(=O)CCCn3cccn3)CC2)CN1,-70.6,-16.3
CCOc1cc(C2c3c(oc4ccccc4c3=O)C(=O)N2c2nc3ccc(C)cc3s2)ccc1O (stereo not given),34.7*,8.2
O=C(OCc1ccc(F)cc1)c1ccc2ccccc2n1,2.5,78.3*
Cn1c(CNS(=O)(=O)c2ccc(Cl)cc2)nnc1SCc1cccc(C(F)(F)F)c1,-0.8,6.8
Cc1ccc(-c2c[n+](CC(=O)N(c3ccccc3)C(C)C)c3n2CCC3)cc1,-14.2,16.7
COc1ccc(S(=O)(=O)N2CCCCCC2c2sccc2C)cc1 (stereo not given),30.0*,-18.5
CCc1c(Cl)c(O)c(Cl)c(O)c1C(=O)O[C@H]1C(C)O[C@@H](OC/C2=C\C=C\CC(O)/C(C)=C/C(CC)C(O[C@@H]3OC(C)(C)[C@H](O)C(OC(=O)C(C)C)[C@@H]3O)/C(C)=C/C(C)=C/CC(C(C)O)OC2=O)[C@@H](OC)C1O (stereo not given in full),91.4*,85.1*
CSc1nc2c(c(=O)n1C)N[C@H]1[C@H](O)[C@H](O)CO[C@H]1N2,1.0,4.9
Cc1cc(C(=O)Nc2cc(C(F)(F)F)ccc2N2CCOCC2)c2ccccc2n1,-143.4,-64.6
COCC1OC(OC2OCC3OC4(OC(C)C(O)(C(C)=O)C5OCOC54)O[C@H]3[C@H]2OC(=O)C(C)C)[C@@H](OC)[C@@H](O)C1O[C@@H]1O[C@H](C)[C@H](OC)[C@H](OC2O[C@H](C)C3OC4(C[C@@H](O)C(O[C@H]5C[C@@H](O)C(OC(=O)c6c(C)c(Cl)c(O)c(Cl)c6OC)[C@@H](C)O5)[C@@H](C)O4)O[C@@]3(C)[C@@H]2O)C1O (stereo not given in full),-22.3,-8.6
Cc1ccccc1[C@H]1C[C@@H](O)[C@@H](O)[C@@H]1NC(=O)c1cccc(C#N)c1,46.5*,9.1
CC1NC(=O)C(CC(N)=O)NC(=O)C(C(C)O)NC(=O)C(Cc2ccc(O)cc2)NC(=O)C(C(C)C)NC(=O)C(NC(=O)CC(O)CCCCCCCCCCCCN=C(N)N)C(C)OC1=O (stereo not given),86.2*,86.9*
O=C(CCc1c[nH]c2ccccc12)N1C[C@@H](O)[C@H](N2CCCC2)C1,-4.0,-12.0
Cc1cccc(NC(=O)c2ccn(COc3ccc(F)cc3)n2)n1,3.9,10.1
Cc1cc(C(=O)N[C@H]2[C@H](O)[C@H](O)C[C@@H]2c2ccccc2C)no1,-0.9,-9.9
CCN(CC)c1ccc(NC(=O)C2=CCN(S(=O)(=O)c3ccc(F)cc3)CC2)c(C)c1,14.2,35.4*
CCOc1ccc(C(=O)N2CCN(C3CCN(Cc4c(C)noc4C)CC3)C(=O)C2)cc1,-29.7,-2.8
CCc1nc(N2CCCC2)c2oc3ccccc3c2n1,2.1,-1.8
CCc1nccn1Cc1noc(-c2ccc(C)c(C)c2)n1,-3.1,38.6*
Cc1nc2c(c(=O)[nH]1)CCN(Cc1cn(CC(=O)O)c3ccccc13)C2,-33.5,-13.8
Cc1ccc(NC(=O)Cc2nnc3c(-c4nc(C5CC5)no4)cccn23)cc1,36.1*,28.8
O=C(Nc1ccc2c(c1)OCCO2)c1ccc(N2CCCCC2)nn1,2.1,59.1*
COc1cccc(C(=O)Nc2ccc(Oc3ncnc4sc5c(c34)CCCC5)cc2)c1,-120.8,-30.2
O=C(O)c1cccc2[nH]c(-c3ccc(O)cc3)nc12,22.2,11.4
COc1cccc(NC(=O)Cn2c(COc3ccccc3)nc3ccccc32)c1,27.5,1.9
SMILES,USP30 block,USP28 block
O=C(Cc1ccc(-n2c(=O)[nH]c3ccsc3c2=O)cc1)N1CCC(Cc2ccccc2)CC1,28.7,37.4*
CN1CCCn2nc(C3CCN(C(=O)Nc4ccc5c(c4)OCCO5)CC3)cc2C1=O,12.4,14.0
CCN1C[C@H]2COc3ccc(C)cc3[C@H]2N(C(=O)c2ccccc2OC)CCC1=O,1.0,0.4
CCc1cccc(C)c1NC(=O)c1ccc(N(Cc2ccc(Cl)cc2)S(C)(=O)=O)cc1,23.3,2.9
O=C1N(Cc2ccc(F)cc2)c2ccccc2S(=O)(=O)N1Cc1ccc(F)cc1,13.4,12.4
Cc1ccc(-c2nc(Cn3cnc4sc(C)c(C)c4c3=O)cs2)cc1,-201.7,-61.5
O=C(CCCn1c(=O)c2ccccc2n(CC(=O)Nc2ccc(Br)cc2F)c1=O)NCc1ccccc1Cl,-14.5,15.1
O=C(COc1ccccc1-c1nnc(-c2ccccc2)o1)NCc1ccccc1Cl,-2.8,-1.7
COc1ccc(NC(=O)Cn2c(=O)n(CCC(=O)NCc3ccccc3)c(=O)c3sccc32)cc1Cl,15.4,2.2
N#Cc1ccc(CC(C(=O)Nc2ccc3c(c2)OCO3)C(=O)c2ccccc2)cc1 (stereo not given),34.8*,15.1
O=C(CCn1c(=O)c2ccccc2n(Cc2cccc([N+](=O)[O-])c2)c1=O)NCc1ccc2c(c1)OCO2,29.9,16.1
CCCCNc1nc2c(-c3ccccc3)nnn2c2ccccc12,8.9,-3.9
Cc1ccc(NC(=O)Cn2c(=O)n(CC(=O)NCCc3ccccc3)c(=O)c3sccc32)cc1C,46.8*,10.6
Cc1cc(NCC(=O)NCc2ccccc2)n2nc(-c3cccnc3)nc2n1,-7.2,-8.5
COc1cccc(NC(=O)c2cc(CN3CCCC3)on2)c1,-14.8,20.6
O=C(OCC(=O)N1CCCc2ccccc21)c1ccc(O)cc1,2.0,1.8
Cc1cc(C)nc(C2CCN(C(=O)C(C)(C)n3cncn3)C2)n1 (stereo not given),8.8,-6.3
O=C(Cn1c(=O)c2ccccc2c2ccccc21)Nc1ccc2c(c1)OCO2,82.4*,31.5*
O=C(Nc1ccc2c(c1)OCCO2)c1cc(CN2CCCC2)on1,-24.3,63.3*
